Measurements as given in PubChem BioAssay AID1947 (The Scripps Research Institute Molecular Screening Center, 2009).
Out of some 300,000 compounds screened, about 990 (0.33%) were called active. This is one part of a sample in which actives are shown more often than they occur. Unmarked numbers belong to inactive results.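 The calls were made as follows: active = inhibition above the screen mean inhibition plus 3 SD, computed separately per campaign (cut at about 18% in these data); inactive = the rest.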

Each compound was assayed on Fam108B (ABHD17B) serine hydrolase [Mus musculus] (assay: inhibition of Fam108B (ABHD17B) hydrolase – biochemical, fluorescence polarization, counter-screen for RBBP9 inhibitor project, primary screen (AID 1947;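 also: inhibitors lower polarization as less probe binds the enzyme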)). Conditions: recombinant Fam108B, FP-Rh probe fluorescence polarization; at 9.51 µM; stronger effect = higher value.

| Compound | inhibition |
| --- | --- |
| O=C1N[C@@H](Cc2ccccc2)C(=O)N2[C@@H]3N(S(=O)(=O)c4ccc(F)cc4)c4ccccc4[C@]3(Br)C[C@@H]12 | 2.06% |
| O=C(Nc1ccc(-c2csc(Nc3cccc(C(F)(F)F)c3)n2)cc1)c1cccc(C(F)(F)F)c1 | 37.3% (active) |
| CCn1c(SCc2ccccc2)nc2c(c1=O)SCC2 | 5.08% |
| O=C(CN1CCN(c2ccc(O)cc2)CC1)Nc1cc(S(=O)(=O)N2CCOCC2)ccc1Cl | 1.19% |
| COc1ccc2nc(Nc3nc4cc5c(cc4s3)OCCO5)sc2c1 | 33.1% (active) |
| Oc1ccc(C2Nc3cccc4cccc(c34)N2)cc1 | 44.7% (active) |
| CC(=O)Nc1ccc(NC(=O)CC2CCCC2)cc1 | 3.46% |
| Cc1ccc(-c2ccnc3nc(Sc4ncc(C(F)(F)F)cc4Cl)nn23)cc1 | -3.23% |
| Cc1cc(/C=N/NC(=O)c2cccnc2)c(C)n1CC(C)C | 0.13% |
| Oc1ccc(/C=N/Nc2nc(-c3ccccc3F)nc3ccccc23)c(O)c1 | 41% (active) |
| COc1ccc(C2=Nc3cc(C)ccc3OC2)cc1 | -0.41% |
| COCCNC(=O)Nc1ccc2nc(-c3ccco3)c(-c3ccco3)nc2c1 | 63.8% (active) |
| Cc1cccc(N=Nc2c(C)[nH]n(-c3ccccc3)c2=O)c1 | 4.19% |
| O=C(N/N=C/c1cccnc1)c1cc2ccccc2cc1O | 3.37% |
| CC(CC(=O)N1CCN(c2ccccc2)CC1)S(=O)(=O)c1ccc2c(c1)NC(=O)CS2 (stereo not given) | -0.25% |
| COc1ccc(C(=O)CC(=O)C(=O)Nc2cc([N+](=O)[O-])ccc2OC)cc1 | 2.15% |
| Fc1ccc(/C=N/Nc2nc(-c3cccnc3)nc3ccccc23)cc1 | -5.98% |
| CCOC(=O)N1CCC(O)(c2cc(C)c(C)cc2C)CC1 | 1.15% |
| Cc1cc(C)c(S(=O)(=O)n2cc(C(C)C(N)C(=O)O)c3ccccc32)c(C)c1 (stereo not given) | -1.29% |
| Cc1nc(NC(=O)c2cccc(Cl)c2)sc1-c1csc(Nc2cccc(Cl)c2)n1 | 61.2% (active) |
| O=C(CCCn1c(SCC(=O)c2ccc(F)cc2)nc2ccccc2c1=O)NCc1ccco1 | -1.64% |
| O=C(Cn1ncc2c3ccccc3n(Cc3ccccc3)c2c1=O)NCCCN1CCOCC1 | -3.84% |
| S=C(Nc1ccc2c(c1)OCO2)N1CCCC1 | -2.94% |

| Compound | inhibition |
| --- | --- |
| CCC(C)[C@H]1COCCS(=O)(=O)N1Cc1ccc(C)cc1 (stereo not given in full) | -0.44% |
| CCC1(c2ccccc2)NC(=O)N(CC(=O)c2ccc3c(c2)OCO3)C1=O (stereo not given) | 1.48% |
| CCOc1cc(NC(=S)NCCCOC)c(OCC)cc1NC(=O)c1ccco1 | -0.81% |
| CC1C(=O)C(C)C(c2ccc(O)cc2)NC1c1ccc(O)cc1 (stereo not given) | -5.96% |
| COCCOC(=O)c1sc(=S)n(CCOC)c1N | 30.9% (active) |
| Cc1nn(Cc2ccccc2)c2c1C(c1ccccc1)C(C#N)=C(N)O2 (stereo not given) | 4.14% |
| COc1ccc2oc(C(=O)N(CC(C)C)C3CCS(=O)(=O)C3)c(C)c2c1 (stereo not given) | 3.82% |
| N/C(=N\OC(=O)CCc1ccccc1)c1cccnc1 | -0.43% |
| Cc1cc(C)c2c(Cn3ccnc3)cc(=O)oc2c1 | -0.08% |
| COC(=O)CN1C(=O)[C@H]2[C@@H](C3CC3)N3C(=O)CN(Cc4ccc(-c5ccccc5)cc4)C(=O)[C@@]3(Cc3ccccc3)[C@H]2C1=O | 0.43% |
| Cc1nc2scc(-c3cccs3)c2c(=O)n1N | 7.81% |
| O=C(CN1CCN(Cc2ccc(F)cc2Cl)C1=O)NCc1cccs1 | 2.32% |
| Cc1noc(C)c1S(=O)(=O)N(C)Cc1ccccc1 | -2.49% |
| COc1ccc(Nc2ncc(C(=O)N3CCN(c4ccccc4OC)CC3)c3ccccc23)cc1 | 5.14% |
| CS(=O)(=O)N1CCCC(C(=O)Nc2ccccc2C(F)(F)F)C1 (stereo not given) | -3.11% |
| Brc1ccccc1C1Nc2cccc3cccc(c23)N1 | 11.3% |
| COC(=O)c1cc(N2CCNCC2)nc2ccccc12 | 1.69% |
| Clc1ccccc1CSc1nnc(-c2ccco2)c(-c2ccco2)n1 | 18.8% (active) |
| CC(C)(C)OC(=O)NNc1c2ccccc2nc2ccccc12 | 10.9% |
| CN(C)c1ccc(NC(=O)CN2C3CCCC2CC(NC(=O)c2ccccc2)C3)cc1 (stereo not given) | -3.02% |
| CC(=O)Nc1ccc(S(=O)(=O)Nc2nc(-c3ccc(C(C)(C)C)cc3)cs2)cc1 | 5.38% |
| O=C(N/N=C/c1cc(Cl)cc([N+](=O)[O-])c1O)C(O)(c1ccccc1)c1ccccc1 | 7.58% |
| COc1ccc(-c2nc(CS(=O)CC(=O)NCc3ccccn3)c(C)o2)cc1 (stereo not given) | 22.4% (active) |

| Compound | inhibition |
| --- | --- |
| Cc1ccccc1NC(=O)c1cc(S(=O)(=O)Nc2cccc(C(=O)O)c2)ccc1Cl | -0.84% |
| CCCCCCC(=O)Nc1nc(C)c(-c2csc(Nc3cc(Cl)ccc3OC)n2)s1 | 11.8% |
| CCCn1c(=O)c2c(C(F)(F)F)cc(-c3cccs3)nc2n(CCC)c1=O | 7.34% |
| COc1ccc(NC(=O)CSc2nnc(Cc3ccccc3)c(=O)n2N)cc1 | 0.31% |
| Oc1c(Cl)cc(Cl)c(Cl)c1Cc1c(O)c(Cl)cc(Cl)c1Cl | 48% (active) |
| CC(=O)Nc1ccc(NC(=O)CSc2ncnc3c2cnn3Cc2ccccc2)cc1 | 1.73% |
| O=C(COC(=O)CCCNC(=O)c1ccc(Cl)cc1)Nc1cc(Cl)ccc1Cl | 4.35% |
| O=C(CCNC(=O)C1CCN(S(=O)(=O)c2ccccc2)CC1)NC1CC1 | -1.2% |
| CC(=O)Nc1nc(C)c(-c2csc(Nc3ccc(S(N)(=O)=O)cc3)n2)s1 | -0.24% |
| O=C(COC(=O)c1cc(=O)[nH]c2ccccc12)Nc1nc(-c2cccc(Br)c2)cs1 | -30.4% |
| c1ccc2c(-c3nn4nnnc4c4ccccc34)cccc2c1 | 3.27% |
| O=C(NNC(=O)c1cnccc1C(F)(F)F)c1ccc(Cl)cc1 | -3.08% |
| Cc1nn(-c2ccccc2)c2c1C(c1ccc(F)cc1)C(C#N)=C(N)O2 (stereo not given) | 4.31% |
| O=C(NC1CC1)c1ccc(-c2ccccc2)cc1 | 34.3% (active) |
| COc1cc(NC(=O)COC(=O)c2cnc(C)cn2)c(C)cc1[N+](=O)[O-] | -0.2% |
| COC(=O)CSc1nccc(-c2cccs2)n1 | 25.3% (active) |
| CC(C)c1ccc2oc(=O)cc(CN3CCN(Cc4ccccc4)CC3)c2c1 | 0.92% |
| Cc1cc(C)cc(C(=O)N(CCc2ccccc2)C2=CC3CCC(C2)N3C)c1 (stereo not given) | -0.23% |
| CC(C)CCN1CCN=C1N(C)C | -3.1% |
| O=C(Cn1cc(/C=N/NC(=O)c2cccc(C(F)(F)F)c2)c2ccccc21)Nc1ccc(F)cc1 | 4.38% |
| Cc1cc(C)cc(NC(=O)NCc2ccccn2)c1 | -2.47% |
| COc1ccc(NC(=S)SC)cc1OC | 2.25% |
| COc1ccc(CNC(=O)CN(C(=O)c2csnn2)c2cnc3ccccc3c2)cc1 | 2.77% |

| Compound | inhibition |
| --- | --- |
| CC(=O)c1ccc(-c2ccc(Cn3c(C)nc4cc(N)c(C)nc43)cc2)cc1 | -2.95% |
| COc1ccc(C2NC(=O)c3ccccc3N2)cc1 (stereo not given) | -0.94% |
| FC(F)(F)c1cc(-c2ccco2)nc(NCc2ccc(Cl)cc2)n1 | -10.7% |
| O=C1NC(c2cccc(Cl)c2)Nc2ccccc21 (stereo not given) | -1.96% |
| Cc1cc2nc3c(=O)n(Cc4ccccc4)c(=O)[nH]c3nc2cc1N | 20.1% (active) |
| Fc1ccccc1N=C1Nc2cccc3cccc1c23 | 3.49% |
| COc1ccccc1C1C(C#N)=C(N)Oc2c1c(-c1ccccc1)nn2-c1ccccc1 (stereo not given) | 24.5% (active) |
| CC(O)c1ccc(OCCN(C)c2ccccn2)cc1 (stereo not given) | 8.79% |
| Cc1ccccc1N1CC(C(=O)Nc2nnc(SCCC3OCCO3)s2)CC1=O (stereo not given) | 5.32% |
| O=C(OCC1OC(Oc2ccc(O)cc2)C(O)C(O)C1O)c1ccccc1 (stereo not given) | -4.47% |
| CC1(C)C2CCC1(C)C(OC(=O)c1ccc(O)cc1)C2 (stereo not given) | -4.06% |
| O=[N+]([O-])c1ccc(F)cc1Oc1nc(-c2cccnc2)nc2ccccc12 | -4.4% |
| COc1ccc2oc(=O)c(C(=O)NCc3ccccn3)cc2c1 | 1.13% |
| COc1ccc(-c2csc(NC(=O)COC(=O)c3ccc(Br)o3)n2)cc1 | -1.38% |
| Cc1cc(=O)oc2c3c(cc(OCC(=O)NCc4ccccn4)c12)OC(C)(C)CC3 | -1.76% |
| CC(C)[C@H](NC(=O)N1CC(=O)Nc2ccccc21)C(=O)N[C@@H](Cc1c[nH]c2ccccc12)C(=O)O | 0.98% |
| COc1ccc(-c2csc(NC(=O)COC(=O)Cc3ccc(Cl)cc3Cl)n2)cc1 | 25.7% (active) |
| O=C(Nc1ccc2ccccc2c1)Nc1ccc2snnc2c1 | -25.9% |
| COC/C=C/C1=CC2=CC(=O)C(C)(OC(=O)CCC(=O)OC)C(=O)C2=CO1 (stereo not given) | 8.02% |
| COc1cc(/C=C/C(=O)OCC(=O)Nc2cccc(Oc3ccccc3)c2)ccc1O | 6.01% |
| CC(C)C(=O)N1CCC2(CC1)Oc1ccc(F)cc1C(=O)C21CC(c2ccccc2)=NO1 (stereo not given) | 1.14% |
